Six1-Eya2 inh: qHTS Assay for Inhibitors of the Six1/Eya2 Interaction; activity change, % (test concentration not listed); AID 651725, 2012; Homeobox protein SIX1 (Homo sapiens) + Protein phosphatase EYA2 (Homo sapiens), …; hit rate 0.56% among 360,000; AlphaScreen GST-Six1/His-Eya2 binding, biochemical; hits give low values; in the data active = activity change below about -65%; inconclusive = mostly about -30% to -63%
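AlphaScreen with GST-Six1 and His-Eya2 (5X mix: 250 nM and 500 nM), glutathione donor and nickel acceptor beads; buffer 50 mM Tris pH 8.0, 300 mM NaCl, 1 mM TCEP; 1 h at 37 C in the dark.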
ATXN viability: Viability Counterscreen for Primary qHTS for Inhibitors of ATXN expression; Potency, µM (titrated, usually from 56.7 µM), hits mostly cytotoxic; S2 cells (HEK-293 line with an ATXN2-luciferase reporter) viability, CellTiter-Fluor protease fluorescence, 24 h; hit rate 0.49% among 400,000; AID 651635, 2014; also: nearly all actives have a fitted effect of over 40% in size
CtBP-E1A blk: qHTS Assay for Inhibitors of the CtBP/E1A Interaction | CtBP / adenovirus E1A interaction (AlphaScreen) | AlphaScreen GST-E1A/His-CtBP binding, 1536-well; hits give low values | activity change, % (test concentration not listed) | hit rate 0.49% among 340,000; in the data active = activity change below about -65%; inconclusive = mostly about -30% to -63%
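Protein mix (5X: 125 nM each GST-E1A, His-CtBP) was incubated with pinned compound 2 h at 37 deg C in dark, in 50 mM Tris pH 8.0 buffer with 300 mM NaCl. Glutathione donor and nickel acceptor beads followed; AlphaScreen signal read after 1 h.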
HepG2 tox: qHTS for Inhibitors of TGF-b: Cytotox Counterscreen. hit rate 0.76% among 410,000. HepG2 CAGA-GFP viability, ATP luminescence, 18 h. Potency, µM (highest dose often 46.1 µM), usual class: cytotoxic
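CellTiter-Glo luminescence gave cytotoxicity after 18 hours at 37 degrees C. The cells were HepG2 CAGA-GFP in 1% FBS DMEM, stimulated with 500 pg/mL TGF-beta after compound addition. %Activity was normalised to no-cell wells (complete cell-killing) and DMSO (no toxicity), and curves were fitted and classified.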
TGFb SMAD3 inh: qHTS for Inhibitors of TGF-b; HepG2 CAGA-GFP TGF-b/SMAD3 reporter, GFP fluorescence, 18 h; TGF-beta stimulated, 500 pg/mL final; hit rate 1.2% among 410,000; Potency, µM (titrated, usually from 46.1 µM), actives largely listed as inhibitors; AID 588855, 2011; also: nearly all actives have a fitted effect of over 65% in size
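Inhibition of TGF-beta-driven CAGA-GFP reporter expression in HEPG2 cells is measured by cellular GFP fluorescence after 18 h stimulation with 500 pg/mL recombinant TGF-beta in 1% FBS medium at 37 degrees C.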
ATXN2 expr inh: Primary qHTS for Inhibitors of ATXN expression; HEK-293 ATXN2-luciferase reporter, luminescence, 24 h; Potency, µM (top dose mostly 57 µM), hits mostly inhibitors; hit rate 0.72% among 360,000; AID 1745845, 2022; also: nearly all actives have a fitted effect of over 55% in size
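qHTS (up to 57 uM final) was run with 24 h compound exposure of reporter cells at 37 °C. Each well was multiplexed: SteadyGlo luminescence measured ATXN2-luciferase expression after a fluorogenic Gly-Phe-AFC viability readout (25 uM final).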
Numbers stand for hits; - = inactive; ? = inconclusive; . = not tested or not shown; ! = a repeat was not active. Most compounds without a hit are left out; they make up all but 2.8% or so of the library. Unless noted, calls follow the shape of the dose curve; as a rule, active = well fitted curve in the direction sought with a large enough effect; inconclusive = small, poorly fitted or top-dose-only effect, or another doubt; inactive = no such curve, though single readings can be large; an effect the other way counts as inactive or inconclusive.

SMILES | Six1-Eya2 inh | ATXN viability | CtBP-E1A blk | HepG2 tox | TGFb SMAD3 inh | ATXN2 expr inh
COc1ccc(C)cc1NC(=O)CSc1ccc(-c2ccccn2)nn1 | -82.6 | ? | -85.1 | - | ? | 14.1µM
Cc1ccc(-c2ccc(/C=C3\C(=O)ON=C3c3ccccc3)o2)c([N+](=O)[O-])c1 | - | 35.5µM | - | - | - | ?
Cn1nnnc1Sc1ncnc2scc(-c3ccccc3C(F)(F)F)c12 | . | ? | . | - | ? | ?
COc1ccc(-c2nnc(C3CCN(S(=O)(=O)c4ccc(C)c(C)c4)CC3)o2)cc1 | . | - | . | - | - | -
Cc1ccc(NCc2ccc(O)c3ncccc23)cc1 | -72.2 | - | -78.4 | - | - | -
Cc1cc([N+](=O)[O-])ccc1NCc1ccc2ccccc2c1 | - | - | - | - | 20µM | -
Cn1c(=O)c(C(=O)NNC(=O)c2ccc(Br)cc2)c(O)c2ccccc21 | - | ? | - | - | 7.1µM | -
COc1cccc(CNc2ncnc3sc(C(=O)N4CC5CCC4C5)c(C)c23)c1OC (stereo not drawn) | . | - | . | . | . | .
Cc1cc(C(=O)N/N=C\c2cc(C(C)(C)C)ccc2O)n[nH]1 | ? | - | -67.9 | - | - | ?
Cn1c(=O)[nH]c(=O)c2[nH]c(CN3CCN(Cc4ccccc4)CC3)nc21 | - | - | - | - | - | -
C[n+]1ccc(/C=C/c2ccc([N+](C)(C)C)cc2)c2ccccc21 | . | . | . | - | 4.47µM | .
COc1ccc(Oc2ccc(/C=C/C(=O)c3ccc(O)cc3)cc2[N+](=O)[O-])cc1 | - | . | - | - | 16µM | 22µM
COc1ccc(CNCCC(c2ccc(OC(C)C)cc2)c2ccccc2OC)cc1 (stereo not drawn) | - | ? | - | - | ? | 25.1µM
COc1ccc(C2=Nn3c(nnc3-c3ccccn3)SC2)cc1OC | -77.4 | - | -82.0 | - | - | -
CCOC(=O)N(C)c1c(CC)nc2c(OCc3ccc(F)cc3)cccn12 | - | - | - | - | - | -
COc1ccccc1NC(=O)CSc1nnnn1-c1ccc2c(c1)OCO2 | - | - | - | 11.2µM | - | -
CNS(=O)(=O)c1cc(-c2nnc(Nc3ccc(NC(C)=O)cc3)c3ccccc23)ccc1C | - | - | - | - | ? | -
CC(C)(C)OC(=O)NC(Cc1ccccc1)C(O)c1ccco1 (stereo not drawn) | . | . | . | - | ? | .
COc1ccccc1N1CCN(C(=O)c2cnn(-c3cccc(Cl)c3)c2C2CCN(C(=O)OC(C)(C)C)CC2)CC1 | . | . | . | - | ? | .
CCc1nnc(NC(=O)CSc2nccn2Cc2ccccc2)s1 | . | - | . | - | - | -
CCOC(=O)C1C(C(=O)OC)=C(c2ccc(OC)cc2)c2ccc(OC)cc2N1S(=O)(=O)C(F)(F)F (stereo not drawn) | - | - | - | - | ? | -
Cc1cc(F)ccc1S(=O)(=O)Nc1ccccc1C(=O)Nc1ccccc1-c1nc2ccccc2[nH]1 | - | . | - | 7.94µM | ? | ?
C[C@@]12CCC[C@H]1[C@@H]1CC[C@H]3C[C@@H](O)CC[C@]3(C)[C@H]1CC2 | . | 25.1µM | . | . | . | -
Cc1cc(-c2ncc(CC(=O)Nc3ccc(-c4cnccn4)cn3)cc2C)ccn1 | . | . | . | . | . | -
COc1ccc(OC)c(C2NC(=O)NC(C)=C2C(=O)Nc2ccc(F)cc2)c1 (stereo not drawn) | . | - | . | - | - | -
SMILES | Six1-Eya2 inh | ATXN viability | CtBP-E1A blk | HepG2 tox | TGFb SMAD3 inh | ATXN2 expr inh
C[C@H](CO)N1C[C@H](C)[C@H](CN(C)CC2CCCCC2)Oc2ccc(NS(=O)(=O)c3ccc(F)cc3)cc2CC1=O | - | 28µM | - | - | ? | ?
COc1ccc(OC)c(/C=C/C(=O)OCC(=O)N2C(C)CCCC2C)c1 (stereo not drawn) | -66.7 | - | -94.4 | - | - | -
CC(N)c1csc(Nc2ccc(C(=O)NCCO)cc2)n1 (stereo not drawn) | - | - | - | - | ? | -
Cc1ccc([N+](=O)[O-])cc1S(=O)(=O)N(C)N=Cc1cnc2ccc(Br)cn12 | . | . | . | . | . | 0.0485µM
O=C(Nc1nccs1)c1ccccn1 | -87 | - | ? | - | - | -
Cc1ccc(OCCN2CCC2(C)C(=O)NCc2cccc3ccccc23)cc1 (stereo not drawn) | - | - | - | - | ? | -
Cc1ccc(NC(=O)CN2C(=O)NC(Cc3c[nH]c4ccccc34)C2=O)cc1S(=O)(=O)N1CCCCC1 (stereo not drawn) | - | ? | - | - | 10µM | -
COc1cccc(NC(=S)NNC(=O)C(C)n2nc(C)c([N+](=O)[O-])c2C)c1 (stereo not drawn) | - | - | - | - | - | -
CN1C=C/C(=C\c2cc[n+](C)c3ccccc23)c2ccccc21 | - | ? | - | - | ? | 8.44µM
CC(=O)c1ccc(OC(=O)CCc2ccccc2)cc1 | -79 | - | ? | - | - | -
COc1ccc(-c2nc3cnccn3c2NCc2ccccc2)cc1SC1CCCCC1 | - | . | - | - | ? | ?
CCOC(=O)c1ccc(NC(=S)NN)cc1 | - | - | - | - | - | -
O=C(CCl)N(CCc1ccccc1)CCc1ccccc1 | - | ? | - | 18µM | ? | ?
O=C1CCC2S/C(=C/Nc3ccc(C(F)(F)F)cc3)C(=O)N12 (stereo not drawn) | - | - | . | - | - | 2.82µM
Cc1ccc(/C=C/S(=O)(=O)NCC(=O)OCC(=O)Nc2ccc(C(=O)N(C)C)cc2)cc1 | - | ? | -90.8 | - | - | -
COc1ccc(-c2csc(N(C)C(=O)c3ccco3)n2)cc1 | - | - | - | - | - | -
C=C1C(=O)[C@@]23[C@H](O)C[C@@H]4C(C)(C)CC[C@H](O)[C@]4(C)[C@@H]2C[C@H](O)[C@@H]1[C@H]3O | - | 17.8µM | - | - | 12.6µM | -
Cc1ccc(C)c(-n2cc(CNCCCn3cccn3)c(-c3ccccc3)n2)c1 | - | ? | - | - | - | ?
Cc1oc2c(cc(NS(=O)(=O)c3ccc(C(C)C)cc3)c3ccccc32)c1C(=O)O | - | - | - | - | - | -
O=C(CCCCCNC(=O)c1ccccc1)N/N=C/c1ccc(O)cc1O | - | - | ? | - | - | -
COc1ccc(SCC(CC(C)C)N2CCN(C)CCC2=O)cc1 (stereo not drawn) | . | . | . | - | - | .
Cn1c(=O)c(C(=O)NNC(=O)c2ccccc2F)c(O)c2ccccc21 | - | - | - | - | ? | -
